Screening results from PubChem.
Sm TGR block – S. mansoni TGR enzyme inhibition. Potency, µM (titrated, usually from 114 µM), for the others: at the highest dose activity change, negative = inhibition, actives largely listed as inhibitors. actives 3% (n = 360,000). purified TGR, DTNB reduction, TNB absorbance 405 nm. Q962Y6; also: % is scaled to controls: 0 for no effect and ±100 for the full control effect; nearly all actives have a fitted effect of over 60% in size
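First, TGR (20 nM dispensed) and NADPH were mixed with compound. Second, a 15 min room-temperature incubation followed. Third, further NADPH and then DTNB were added to start the reaction. Finally, TNB absorbance was monitored kinetically.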
Pf growth 96h – P. falciparum growth inhibition at 96 hour, primary screen for plastid delayed-death inhibitors | AID 504834 | actives 6.9% (n = 320,000) | Potency, µM (titrated, usually from 28.7 µM), without a hit: at the top dose activity change, negative = inhibition, actives largely listed as inhibitors | P. falciparum luciferase reporter growth, 96 h; also: % is scaled to controls: 0 for no effect and ±100 for the full control effect
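Cell-based qHTS: luciferase-tagged P. falciparum in erythrocytes (2% hematocrit, 0.05% parasitemia final) incubated with compounds for 96 hours, 37 C, 5% CO2; luciferase detection reagent then added and luminescence measured.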
Pf growth 48h – inhibits P. falciparum growth in the first generation, 48 h | Potency, µM (series often up to 28.7 µM), inactives show at the highest dose activity change, negative = inhibition, actives largely listed as inhibitors | actives 5.9% (n = 310,000) | AID 504832 | P. falciparum luciferase growth in erythrocytes, 48 h; also: % is scaled to controls: 0 for no effect and ±100 for the full control effect
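Read-out is firefly luciferase luminescence from an integrated reporter in P. falciparum, so falling signal marks reduced parasite growth. Infected erythrocytes were at 2% hematocrit and 0.1% parasitemia (final) in Albumax-supplemented RPMI 1640.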
SARS PLpro yeast – blocks SARS-CoV papain-like protease in a yeast assay; S. cerevisiae expressing SARS-CoV PLpro, growth rescue; Potency, µM (highest dose often 32.9 µM), without a hit: top-dose activity, positive = growth rescue, usual class: activators; actives 0.19% (n = 330,000); AID 485353; calls by dose curve; also: 0% is about no effect; nearly all actives have a fitted effect of over 55% in size
An asterisk follows results filed as active; i = inactive; ? = inconclusive; · = no result shown; [ ] = dose if it differs, or a comment. Compounds with a hit are over-represented: about 12% of the library has one in this group of screens. Unless noted, calls follow the shape of the dose curve; as a rule, active = well fitted curve in the direction sought with a large enough effect; inconclusive = small, poorly fitted or top-dose-only effect, or another doubt; inactive = no such curve, though single readings can be large; an effect the other way counts as inactive or inconclusive. Potency is read from the fitted curve at half-maximal effect.

SMILES	Sm TGR block	Pf growth 96h	Pf growth 48h	SARS PLpro yeast
COc1cccc(-c2nnc3sc(-c4ccccc4)nn23)c1	-0.8%	3.29µM*	?	-2.5%
COc1ccc(S(=O)(=O)N2CCC(Cc3ccccc3)CC2)cc1NC(C)=O	5.2%	4.65µM*	33.9%	-0.2%
CCC(=O)N/C(=N/c1nc(C)cc(C)n1)Nc1ccc(OC)cc1	-2.1%	14.7µM*	-19.4%	-8.2%
CC(C)c1noc(-c2ccccc2OCC(=O)Nc2cccc([N+](=O)[O-])c2)n1	-9.5%	·	·	·
CCOC(=O)c1ccc(NC(=O)C(Cc2ccccc2)NS(=O)(=O)c2ccc(Br)s2)cc1 (stereo unspecified)	6.4%	·	·	·
C#CCOCCOCCOCCNc1nc(N2CCN(C(=O)[C@H]([C@@H](C)CC)n3cc(CCCN=C(N)N)nn3)CC2)nc(N2CCN(C(=O)[C@H](Cc3ccc(O)cc3)n3cc(CCO)nn3)CC2)n1	-16.0%	?	-4.8%	2.1%
Cc1ccc(C)c(NC(=O)CN(C)C(=O)c2ccc(-c3cccc(C(F)(F)F)c3)o2)c1	-20.6%	1.31µM*	1.85µM*	-2.3%
CCCOc1cccc(C2c3c(oc4cc(C)c(C)cc4c3=O)C(=O)N2CCCN2CCOCC2)c1 (stereo unspecified)	-14.3%	·	·	·
COc1ccc(-n2c(Cc3cccn3C)nnc2SCC(=O)Nc2ccccc2C)cc1	-32.0%	6.57µM*	·	-1.7%
O=C(NCCC1=CCCCC1)C1CCN(S(=O)(=O)c2ccccc2C(F)(F)F)CC1	1.8%	?	10.4µM*	1.6%
Cc1ccccc1S(=O)(=O)Cc1ccc(C(=O)NCc2ccccc2Cl)o1	-3.3%	·	·	·
Cc1cc(=O)c2c([nH]1)c(C)cc1[nH]c(C)c(C)c12	9.6%	?	?	-3.7%[6.58 µM]
Cc1ccc(CN2C(=O)C(Cc3ccccc3)Nc3ncnc(N4CCCCC4)c32)cc1 (stereo unspecified)	-29.5%	4.65µM*	1.65µM*	4.8%
CCN1CCN(c2nc3ccccc3nc2C(C#N)C(=O)OCc2ccccc2)CC1 (stereo unspecified)	1.9%	?	11.7µM*	-3.6%
COc1cc2c(cc1OC)CN(CC(=O)Nc1ccc(Cl)c(S(=O)(=O)N(C)C)c1)CC2	-14.5%	?	13.1µM*	-1.0%
Cc1cc(C)c(S(=O)(=O)c2ccccc2)c(N(C)C)n1	19.3%	?	?	-7.3%
COc1ccc(CNC(=O)Cn2ncc3c([nH]c4ccccc43)c2=O)cc1	3.2%	·	·	·
O=C1OC(C(=O)Nc2cc(C(F)(F)F)ccc2Cl)Cc2ccccc21 (stereo unspecified)	-2.5%	·	·	·
COc1ccc(NC(=O)CCCN2C(=O)C3CC=CCC3C2=O)cc1 (stereo unspecified)	-19.9%	10.4µM*	12.6%	7.9%
COc1cccc(CN(C)Cc2c(O)ccc3ccccc23)c1	2.51µM*	-1.2%	?	-2.5%
CCCOc1ccc(N2C(=O)CC(N3CCN(c4ccc([N+](=O)[O-])cc4)CC3)C2=O)cc1 (stereo unspecified)	-30.8%	?	-38.0%	-8.3%
COC(CNC(=O)c1ccc(CS(=O)(=O)c2ccc(C)cc2)o1)OC	2.9%	2.62µM*	8.8%[0.00184 µM]	-1.7%
O=C(CN1CCN(Cc2ccccc2)C1=O)NCCCN1CCOCC1	-13.9%	2.94µM*	·	-2.0%
Cc1ccccc1C1NC(c2ccccc2C)C([N+](=O)[O-])C(C)(C)C1[N+](=O)[O-] (stereo unspecified)	30.7%	?	?	0.4%
CC1(C)Cc2c(c(N3CCOCC3)nc3snc(N)c23)CO1	1.2%	-9.6%	-5.7%	3.7%
SMILES	Sm TGR block	Pf growth 96h	Pf growth 48h	SARS PLpro yeast
O=C(O)COc1ccccc1/C=N/NC(=O)Cc1ccccc1	4.4%	10.4µM*	-10.3%	-0.2%
Clc1ccccc1CN1CCN(/N=C/C=C/c2ccco2)CC1	15.8µM*	25.5%	-2.7%	-1.8%
COc1cc(OC)cc(C(=O)Nc2cccc(-c3cn4ccsc4n3)c2)c1	1.6%	·	·	·
Cc1ccc(CN2C(=O)c3ccccc3CC2(C)C(=O)NC2CCCCC2)cc1 (stereo unspecified)	-1.0%	·	·	·
Cc1ccsc1CN(C)C(=O)C(NC(=O)c1cccc(S(=O)(=O)N2CCOCC2)c1)C(C)C (stereo unspecified)	-11.3%	?	13.1µM*	-5.7%
CC1(C)CC(=O)C(CC2=C(O)CC(C)(C)CC2=O)=C(O)C1	2.82µM*	?	-8.9%	5.0%
O=C(CS(=O)(=O)c1ccccc1)NCc1ccccc1	-10.4%	15.2%	1.2%	?
CCOC(=O)C1(Cc2ccccc2)CCN(Cc2cccn2-c2nccs2)CC1	8.0%[57.1 µM]	1.7%	-71.2%	-0.4%
Clc1ccccc1-c1nnc(-c2ccc3c(c2)OCO3)o1	0.5%	?	i	-5.3%
Cc1ccc(C)c(CN2C(=O)c3ccccc3S(=O)(=O)c3ccc(C(=O)N4CCc5ccccc54)cc32)c1	-4.7%	·	·	·
CCCN(C(=O)CSc1nc2c(cnn2-c2ccccc2)c(=O)[nH]1)C1CCS(=O)(=O)C1 (stereo unspecified)	0.9%	?	9.28µM*	13.9%
CC1(C)C(C=C(Cl)Cl)C1C(=O)Nc1ccc(S(=O)(=O)Nc2ncccn2)cc1 (stereo unspecified)	-1.5%	?	13.9%	-1.0%
Cc1ccc(S(=O)(=O)N/N=C/c2cc([N+](=O)[O-])ccc2O)cc1[N+](=O)[O-]	28.2µM*	?	i	-2.7%
CCCCc1cn([C@@H](CCCCNC(=O)OC(C)(C)C)C(=O)N2CCN(C(=O)OC(C)(C)C)CC2)nn1	-3.1%	10.4µM*	14.7µM*	1.0%
CCCCC1=CC2=CC(=O)C(C)(OC(=O)CC)C(=O)C2=CN1C1CCCCC1 (stereo unspecified)	0.3%	9.28µM*	?	0.6%
CCN1CCc2c(sc(NC(=O)c3ccc(S(=O)(=O)N(C)c4ccccc4)cc3)c2C(=O)NC)C1	-0.4%	1.47µM*	2.08µM*	-1.8%
O=C(CSc1nnc(COc2ccc(Br)cc2)o1)NC1CCCCC1	4.4%	49.1%	-5.6%	0.6%
COc1ccc(-c2c(-c3cc(OC)cc(OC)c3)n(C)c3ccc(-c4ccc(S(N)(=O)=O)cc4)cc23)cc1	-6.6%	?	13.1µM*	-1.1%
O=C(Nc1ccc(N2CCOCC2)cc1)C1CCN(S(=O)(=O)c2ccc3c(c2)OCCO3)CC1	2.0%	?	8.28µM*	0.8%
COc1cccc(C2=NOC(C(=O)NCc3ccccc3)C2)c1 (stereo unspecified)	0.0%	4.15µM*	-2.3%	-2.4%
Cc1cc(C)cc(NC(=O)CSc2nncn3c2cc2occc23)c1	-23.6%	·	·	·
CN(Cc1ccccc1Br)C(=O)CSc1nnnn1C1CC1	-5.3%	3.29µM*	?	0.4%
CC(=O)c1cccc(NC(=O)CSc2nnc(-c3ccncc3)o2)c1	-1.2%	-1.0%	14.0%	0.2%
COc1cccc(NC(=O)Cn2cc(C#N)c3ccccc32)c1	-2.8%	67.4%	14.7µM*	-0.8%
Cc1sc2nc(CN3CCCCC3)nc(Nc3ccc4c(c3)OCCO4)c2c1C	4.2%	?	9.28µM*	2.0%
Cc1csc(SCC(=O)c2ccc(S(=O)(=O)N3CCOCC3)cc2)n1	-27.9%	10.4µM*	?	3.7%
